Laboratory results from PubChem BioAssay AID1159580 (chemical genetic matrix, 2015).
“And” between values parts separate entries of the source, which are not always exact repeats. Equal values may be shown once. Screen size: about 5,500 compounds; about 2,000 (36%) were called active. Another 18% or so got no clear call; they are omitted. No stated cut-off is given here; in the data, active means normalized growth mostly below about 0.91 (no sharp cut-off); inconclusive means no clear call, values can overlap the other calls; inactive means mostly above about 0.92. The list shows a part of the results.

Test: chemical genetic growth profiling, strain panel (AID 1159580);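 further: tested at 20 µM; growth read once vehicle control cultures reached saturation at 30 °C; 1 = growth at the plate median or of vehicle wells; lower values mean less growth of the strain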
Details: S. cerevisiae deletion strains, growth OD

Measured: normalized growth

COC(=O)C[C@H]1C2(C)CC34OC5(C)O[C@@]6([C@H](OC)C(OC(=O)C(C)C)[C@]7(C)C(/C(=C(/OC)C(C)C)C(=O)O[C@H]7c7ccoc7)[C@@]6(O5)[C@H](OC)[C@@]3(OC)C2OC(C)=O)[C@]14C (stereo partly specified)
inactive: locus YAL013W, strain DEP1, hits give low values 1.02 | locus YAL021C, strain ccr4, hits give low values 1 | locus YAL026C, strain drs2, hits give low values 0.994 | locus YAL030W, strain snc1, hits give low values 0.984 | locus YBL061C, strain skt5, hits give low values 0.962 | locus YBR009C, strain hhf1, hits give low values 0.965 | locus YBR021W, strain FUR4, hits give low values 1.02 | locus YBR023C, strain chs3, hits give low values 0.994 | locus YBR171W, strain sec66, hits give low values 0.989 | locus YBR229C, strain ROT2, hits give low values 1.01 | locus YBR231C, strain swc5, hits give low values 0.979 | locus YBR279W, strain paf1, hits give low values 0.985 | locus YCL011C, strain gbp2, hits give low values 0.975 | locus YCL016C, strain dcc1, hits give low values 0.976 | locus YCL029C, strain bik1, hits give low values 1.03 | locus YCL069W, strain vba3, hits give low values 0.983 | locus YCR088W, strain abp1, hits give low values 0.989 | locus YDL005C, strain med2, hits give low values 0.972 | locus YDL035C, strain GPR1, hits give low values 1.03 | locus YDL040C, strain nat1, hits give low values 0.984 | locus YDL074C, strain BRE1, hits give low values 1.04 | locus YDL101C, strain DUN1, hits give low values 1.02 | locus YDL134C, strain PPH21, hits give low values 1.01 | locus YDL185W, strain tfp1, hits give low values 1.02 | locus YDL192W, strain arf1, hits give low values 1.03 | locus YDR001C, strain nth1, hits give low values 0.974 | locus YDR069C, strain doa4, hits give low values 0.96 | locus YDR101C, strain arx1, hits give low values 1.02 | locus YDR137W, strain rgp1, hits give low values 0.95 | locus YDR159W, strain sac3, hits give low values 1 | locus YDR162C, strain NBP2, hits give low values 1.02 | locus YDR195W, strain ref2 0.986 | locus YDR297W, strain sur2, hits give low values 0.967 | locus YDR318W, strain mcm21, hits give low values 1.03 | locus YDR334W, strain swr1, hits give low values 0.965 | locus YDR335W, strain msn5, hits give low values 0.97 | locus YDR388W, hits give low values 1.02 | locus YDR392W, strain spt3, hits give low values 0.992 | locus YDR502C, strain sam2, hits give low values 1 | locus YEL003W, strain gim4, hits give low values 0.976 | locus YEL037C, strain rad23, hits give low values 0.99 | locus YEL061C, strain CIN8 (second series), hits give low values 0.978 | locus YER015W, strain faa2, hits give low values 0.978 | locus YER016W, strain bim1, hits give low values 0.98 | locus YER110C, hits give low values 1.02 | locus YER111C, strain swi4, hits give low values 0.969 | locus YER155C, strain BEM2 (second series), hits give low values 0.967 | locus YER155C, strain BEM2, hits give low values 1 | locus YER167W, strain BCK2, hits give low values 1.02 | locus YFR010W, strain ubp6, hits give low values 0.992 | locus YGL078C, strain dbp3, hits give low values 0.994 | locus YGL086W, strain mad1, hits give low values 1.01 | locus YGL167C, strain pmr1, hits give low values 0.992 | locus YGL173C, strain kem1, hits give low values 0.985 | locus YGL227W, strain vid30, hits give low values 0.979 | locus YGL240W, strain doc1, hits give low values 0.965 | locus YGL248W, strain PDE1, hits give low values 1.01 | locus YGL253W, strain hxk2, hits give low values 0.983 | locus YGR135W, strain pre9, hits give low values 1.02 | locus YGR229C, strain SMI1, hits give low values 0.998 | locus YGR252W, strain gcn5, hits give low values 0.994 | locus YHR013C, strain ard1, hits give low values 0.943 | locus YHR027C, strain rpn1, hits give low values 0.994 | locus YHR030C, strain SLT2, hits give low values 0.969 | locus YHR079C, strain IRE1 (second series), hits give low values 1 | locus YHR079C, strain IRE1, hits give low values 1 | locus YHR094C, strain hxt1, hits give low values 1.01 | locus YHR129C, strain ARP1, hits give low values 1.02 | locus YHR142W, strain chs7, hits give low values 0.97 | locus YHR200W, strain rpn10, hits give low values 1.02 | locus YIL066C, strain RNR3, hits give low values 1.04 | locus YIL073C, strain SPO22, hits give low values 1.02 | locus YIL125W, strain kgd1, hits give low values 1.01 | locus YIR030C, strain dcg1, hits give low values 1.02 | locus YJL092W, strain hpr5, hits give low values 0.973 | locus YJL095W, strain BCK1 (second series), hits give low values 0.995 | locus YJL095W, strain BCK1, hits give low values 0.995 and 0.969 | locus YJL115W, strain asf1, hits give low values 0.967 | locus YJL129C, strain trk1, hits give low values 0.944 | locus YJL134W, strain LCB3, hits give low values 1.01 | locus YJL154C, strain vps35, hits give low values 0.981 | locus YJL164C, strain tpk1, hits give low values 1.01 | locus YJL166W, strain qcr8, hits give low values 0.99 | locus YJL168C, strain set2, hits give low values 1.01 | locus YJL187C, strain SWE1 (second series), hits give low values 1.01 | locus YJR043C, strain POL32, hits give low values 1.03 | locus YJR066W, strain TOR1, hits give low values 0.884 | locus YKL009W, strain mrt4, hits give low values 0.959 | locus YKL068W, hits give low values 0.998 | locus YKL085W, strain MDH1 (second series), hits give low values 1.01 | locus YKL085W, strain MDH1, hits give low values 1.01 | locus YKL160W, strain elf1, hits give low values 0.987 | locus YKR001C, strain vps1, hits give low values 0.992 | locus YKR026C, strain gcn3, hits give low values 0.983 | locus YKR091W, strain srl3, hits give low values 0.984 | locus YLL001W, strain dnm1, hits give low values 0.973 | locus YLL026W, hits give low values 0.978 | locus YLL041C, strain sdh2, hits give low values 0.987 | locus YLR027C, strain aat2, hits give low values 0.974 | locus YLR039C, strain RIC1, hits give low values 0.908 | locus YLR058C, strain SHM2, hits give low values 1.01 | locus YLR102C, strain apc9, hits give low values 1 | locus YLR113W, strain HOG1, hits give low values 1.01 | locus YLR221C, strain rsa3, hits give low values 0.976 | locus YLR258W, strain gsy2, hits give low values 0.996 | locus YLR262C, strain YPT6 (second series), hits give low values 0.997 | locus YLR262C, strain YPT6, hits give low values 0.754 | locus YLR268W, strain sec22, hits give low values 1.03 | locus YLR320W, strain mms22, hits give low values 0.988 | locus YLR342W, strain FKS1 (second series), hits give low values 0.987 | locus YLR342W, strain FKS1, hits give low values 0.982 | locus YLR357W, strain rsc2, hits give low values 1.01 | locus YLR370C, strain arc18, hits give low values 0.971 | locus YLR371W, strain rom2, hits give low values 1.04 | locus YLR384C, strain iki3, hits give low values 0.984 | locus YLR418C, strain cdc73, hits give low values 1.04 | locus YML016C, strain PPZ1, hits give low values 1.01 | locus YML032C, strain rad52, hits give low values 1 | locus YML120C, strain ndi1, hits give low values 0.982 | locus YML124C, strain tub3, hits give low values 1.01 | locus YMR058W, strain fet3, hits give low values 0.97 | locus YMR078C, strain ctf18, hits give low values 1.01 | locus YMR125W, strain sto1, hits give low values 0.986 | locus YMR129W, hits give low values 0.986 | locus YMR205C, strain PFK2, hits give low values 1 | locus YMR223W, strain ubp8, hits give low values 1.01 | locus YMR231W, strain pep5, hits give low values 0.975 | locus YMR307W, strain GAS1, hits give low values 1.23 | locus YNL067W, strain RPL9B, hits give low values 1.01 | locus YNL071W, strain lat1, hits give low values 0.989 | locus YNL153C, strain GIM3, hits give low values 1.03 | locus YNL183C, strain NPR1, hits give low values 0.935 | locus YNL209W, strain ssb2, hits give low values 0.985 | locus YNL233W, strain BNI4, hits give low values 1.04 | locus YNL248C, strain rpa49, hits give low values 0.977 | locus YNL250W, strain rad50, hits give low values 1.04 | locus YNL271C, strain bni1, hits give low values 1.02 | locus YNL298W, strain CLA4, hits give low values 1 | locus YNL307C, strain MCK1, hits give low values 1.02 | locus YNL322C, strain KRE1 (second series), hits give low values 0.972 | locus YNL322C, strain KRE1, hits give low values 1.01 | locus YNR049C, strain mso1, hits give low values 0.96 | locus YNR052C, strain pop2, hits give low values 1.03 | locus YOL006C, strain TOP1, hits give low values 1.06 | locus YOL012C, strain htz1 0.933 | locus YOL147C, strain pex11, hits give low values 1.02 | locus YOR001W, strain rrp6, hits give low values 0.967 | locus YOR061W, strain CKA2, hits give low values 1.04 | locus YOR069W, strain VPS5, hits give low values 1.01 | locus YOR070C, strain gyp1, hits give low values 1.01 | locus YOR080W, strain dia2, hits give low values 0.964 | locus YOR083W, strain WHI5, hits give low values 0.993 | locus YOR106W, strain vam3, hits give low values 0.953 | locus YOR136W, strain idh2, hits give low values 1 | locus YOR144C, strain elg1, hits give low values 1.01 | locus YOR184W, strain ser1, hits give low values 1.04 | locus YOR231W, strain MKK1, hits give low values 0.955 | locus YOR265W, strain rbl2, hits give low values 0.994 | locus YOR270C, strain vph1, hits give low values 0.866 | locus YOR290C, strain snf2, hits give low values 0.962 | locus YOR316C, strain cot1, hits give low values 1 | locus YPL051W, strain arl3, hits give low values 1 | locus YPL078C, strain atp4, hits give low values 0.964 | locus YPL106C, strain sse1, hits give low values 1.02 | locus YPL240C, strain hsp82, hits give low values 0.988 | locus YPL256C, strain CLN2, hits give low values 0.966 | locus YPR119W, strain clb2, hits give low values 1 | locus YPR141C, strain kar3, hits give low values 1.02 | locus YPR163C, strain tif3, hits give low values 1.02 | locus YPR167C, strain met16, hits give low values 1.01 | strain wtn01, hits give low values 0.995
